Experimental data taken from PubChem BioAssay.
The source made the active and inactive calls.

Columns and labels:
[1] = compound effects on lung adenocarcinoma cell viability – A549, calcein-AM fluorescence, 48 h, basal, profiling panel (AID 1162); details: higher = more signal
[2] = compound effects on differentiated 3T3-L1 adipocyte viability – cell-based, 3T3-L1 adipocytes, calcein-AM fluorescence, 48 h, basal, profiling panel (AID 1163); details: 3T3-L1 adipocytes viability, higher = more signal
[3] = compound effects on hepatocellular carcinoma cell viability – HepG2, calcein-AM fluorescence, 48 h, basal, profiling panel (AID 1164); details: higher = more signal
[4] = compound effects on multiple myeloma cell viability – MM1S, calcein-AM fluorescence, 48 h, basal, profiling panel (AID 1165); details: higher = more signal;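 also: viability of MM1S multiple myeloma cells under basal unstimulated conditions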
[5] = calcein-AM signal in unstimulated myeloma cells – cell-based, calcein-AM fluorescence, 48 h, PK04 Diversity Set, profiling panel (AID 1166); details: RPMI8226 myeloma viability, higher = more signal;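 also: cells grown under basal conditions without added stimulus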
[6] = JC-1 mitochondrial signal, unstimulated HepG2 cells – cell-based, JC-1 fluorescence, 24 h, 100 nL compound, profiling panel (AID 1167); details: HepG2 mitochondrial potential, higher = more signal
[7] = JC-1 mitochondrial signal, unstimulated adipocytes – cell-based, JC-1 fluorescence, 3T3-L1 adipocytes, 24 h, 100 nL compound, profiling panel (AID 1168); details: JC-1 mitochondrial fluorescence, higher = more signal, called active from +8 up or from −8 down
[8] = JC-1 mitochondrial signal, unstimulated myeloma cells – cell-based, JC-1 fluorescence, RPMI8226, 24 h, 100 nL compound, profiling panel (AID 1169); details: JC-1 mitochondrial potential fluorescence, higher = more signal
[9] = JC-1 mitochondrial signal, unstimulated MM1S myeloma – cell-based, JC-1 fluorescence, 24 h, 100 nL compound, profiling panel (AID 1170); details: MM1S mitochondrial potential, higher = more signal
[10] = resazurin metabolic signal in A549 cells – cell-based, resazurin fluorescence, 24 h, PK04 Diversity Set, profiling panel (AID 1171); details: A549 viability, higher = more signal, called active from +8 up or from −8 down
Also: test concentration not given here.

Compound	z-score [1]	z-score [2]	z-score [3]	z-score [4]	z-score [5]	z-score [6]	z-score [7]	z-score [8]	z-score [9]	z-score [10]
COCC1=C([C@H](O)CCc2ccccc2)[C@H](CO)[C@@H]2C(=O)N(C)C(=O)[C@@H]2C1	0.803	-0.473	0.693	0.347	-0.243	0.618	-0.368 (inactive)	0.442	0.341	-0.515 (inactive)
COCC(=C=CC[C@@H](O)c1ccccc1OCCO)C[C@@H](O)COCc1ccccc1	1.94	1.04	1.13	0.338	0.801	1.32	0.54 (inactive)	-0.719	1.59	1.84 (inactive)
C[N+](C)(C)CCCCCCNC(=O)[C@@H]1C[C@@H]2C(=O)NCC(=O)N2[C@@H]1c1cccc(OCCO)c1	-0.308	0.867	-1.2	-2.7	0.422	-0.844	-0.0181 (inactive)	-0.0934	-1.39	1.46 (inactive)
CCOC(=O)C1=CC[C@@H](c2ccccc2)N(S(=O)(=O)c2ccc(C)cc2)[C@H]1C=C(C)C	-1.36	-1.2	-1.01	-1.33	-0.89	4.57	-0.638 (inactive)	-1.01	-1.79	1.26 (inactive)
CC(C)NC(=O)[C@@]1(Cc2ccccc2I)c2ccccc2C(=O)N(Cc2ccccc2C(F)(F)F)[C@H]1c1ccc(CO)cc1	0.325	1.77	0.289	-1.43	-1.66	0.347	0.536 (inactive)	-0.476	0.749	0.444 (inactive)
C=C(C(=O)CC[C@H](OC(=O)c1cccnc1)c1ccc(OCCO)cc1)C(C)C	-0.328	0.165	-0.823	-3.3	-1.75	0.149	-0.00639 (inactive)	-0.634	-1.45	-0.569 (inactive)
C=CC[C@@]1(C(=O)NCC(O)CO)N=C(c2ccc(OCCCO)cc2)O[C@@H]1c1ccccc1 (stereo not given in full)	0.183	1.07	-0.412	0.281	-0.561	-0.152	0.622 (inactive)	0.49	1.18	0.295 (inactive)
OCc1ccc(-c2cc[n+](Cc3cccc(OC(F)(F)F)c3)cc2)cc1	-1.19	0.983	-0.52	0.47	-0.483	-0.628	0.296 (inactive)	-0.672	-0.704	-0.395 (inactive)
C#CCOC(=O)N[C@H](C=CCCCC)c1ccccc1	-1.18	-0.115	-0.517	-0.334	-0.508	1.47	-0.62 (inactive)	0.15	0.0811	-0.28 (inactive)
CC(C)NC(=O)[C@@H]1c2ccccc2C(=O)N(Cc2cc(C(F)(F)F)cc(C(F)(F)F)c2)[C@H]1c1ccc(CO)cc1	-0.255	0.884	-0.355	-1.1	-1.42	0.571	0.198 (inactive)	0.967	0.144	0.634 (inactive)
COCCCNC(=O)[C@@]1(Cc2ccccc2)COC(c2ccc(OCCCO)cc2)=N1	0.654	-0.598	1.02	-0.35	-1.04	-1.11	0.154 (inactive)	-0.367	-0.693	0.244 (inactive)
CCOC(=O)C1=CC[C@@H](c2cccc(Br)c2)N(S(=O)(=O)c2ccc(C)cc2)[C@H]1c1ccc([N+](=O)[O-])cc1	-0.699	-0.349	-0.203	-1.07	-1.24	1.45	0.097 (inactive)	-0.841	-1.57	0.851 (inactive)
C[C@@]1([C@@H](NC(=O)c2cccs2)c2ccc(-c3ccccc3)cc2)C[C@H]1C1CCCCC1	-1.23	0.437	-0.644	-2.17	-4.43	-0.734	0.395 (inactive)	-0.843	-1.09	2.26 (inactive)
COc1ccc(CCNC(=O)[C@@H]2c3ccccc3C(=O)N(Cc3ccccc3)[C@H]2c2ccc(CO)cc2)cc1	2.96	1.29	2.44	-0.913	1.02	2.56	1.26 (inactive)	-0.192	-0.502	0.577 (inactive)
CC(C)(C)N1CC=CC23O[C@@H]4C=CCCOC(=O)C4[C@H]2C(=O)N(CCCO)[C@@H]3C1=O (stereo not given in full)	0.28	1.75	0.15	-0.685	-0.783	-1.26	0.514 (inactive)	0.846	-0.0658	-1.22 (inactive)
[N-]=[N+]=NCc1ccccc1C[C@]1(C(=O)NCCN2CCOCC2)COC(c2ccc(OCCCO)cc2)=N1	1.18	-0.487	0.652	0.689	-0.699	2.24	0.498 (inactive)	-0.218	-1.05	0.169 (inactive)

Compound	z-score [1]	z-score [2]	z-score [3]	z-score [4]	z-score [5]	z-score [6]	z-score [7]	z-score [8]	z-score [9]	z-score [10]
COCCOC(=O)N1C(=O)[C@@]2(c3cc(C#Cc4ccc(OC)cc4)ccc31)[C@H](C(N)=O)[C@H]1C(=O)O[C@H](c3ccccc3)[C@H](c3ccccc3)N1[C@@H]2c1ccc(OCCO)cc1	-1.42	0.879	-0.656	-1.79	-2.31	-1.59	2.52 (inactive)	-0.57	-1.39	0.676 (inactive)
[N-]=[N+]=Nc1ccccc1[C@H]1OC(c2ccc(OCCCO)cc2)=N[C@@]1(Cc1ccccc1)C(=O)NCc1ccccc1	-1.16	0.491	-1.07	-1.04	-3.84	0.671	-1.17 (inactive)	-1.16	-2.17	-1.56 (inactive)
NC(=O)NCC#Cc1ccc2c(c1)[C@]1(C(=O)N2)[C@H](c2ccc(O)cc2)N2[C@H](c3ccccc3)[C@H](c3ccccc3)OC(=O)[C@H]2[C@@H]1C(N)=O	0.233	-1.07	0.705	0.669	1.23	-0.538	-0.06 (inactive)	-0.371	-0.691	-1.08 (inactive)
C=CCOC(=O)[C@@H]1[C@H]2C(=O)O[C@H](c3ccccc3)[C@H](c3ccccc3)N2[C@H](c2ccc(OCCOC(=O)[C@@H]3C[C@@H]4C(=O)N[C@@H](CCCCNC(C)=O)C(=O)N4[C@@H]3c3ccc(O)cc3)cc2)[C@@]12C(=O)Nc1ccc(I)cc12	0.32	-0.571	-0.179	-0.154	0.165	-0.396	1.21 (inactive)	-0.482	-1.14	0.873 (inactive)
COCCOC(=O)N1C(=O)[C@@]2(c3ccccc31)[C@H](c1ccc(OCCO)cc1)N1[C@H](c3ccccc3)[C@H](c3ccccc3)OC(=O)[C@H]1[C@@H]2C(=O)NC[C@H](O)c1ccccc1	-0.332	0.754	0.349	-0.991	-2.39	-0.32	0.988 (inactive)	0.199	-0.864	-1.16 (inactive)
O=C(CS)NCCCCCNC(=O)[C@@H]1C[C@@H]2C(=O)N3CCC[C@H]3C(=O)N2[C@@H]1c1ccc(O)cc1	0.644	-0.239	0.413	-0.96	0.125	-0.264	-0.155 (inactive)	-0.282	0.684	-0.284 (inactive)
C=CCN1C(=O)[C@@]2(O[C@@H](CCO)[C@H]([Si](C)(C)c3ccc(OC)cc3)[C@H]2C)c2cc(NC(=O)[C@H](C)O)ccc21	0.174	0.178	-2.92	-2.69	-4.41	1.89	0.18 (inactive)	-0.872	-1.09	-2.25 (inactive)
NCCCCCCNC(=O)[C@H]1C[C@H]2C(=O)N3CCC[C@H]3C(=O)N2[C@H]1c1ccc(O)cc1	-0.194	1.14	-1.01	-0.346	-0.707	-0.806	-1.34 (inactive)	0.26	0.698	-0.608 (inactive)
CC(C)c1ccc(NN2C(C(O)c3ccccn3)C=CC3C(=O)N(c4ccccc4)C(=O)C32)cc1 (stereo not given)	-0.381	-0.696	-0.293	0.741	-0.712	-0.357	-1.17 (inactive)	-0.597	-0.729	-0.943 (inactive)
C=C(C)[C@@H]1CC=C(C(O)C2C=CC3C(=O)N(C4CCCCC4)C(=O)C3N2Nc2ccc(OC)cc2)CC1 (stereo not given in full)	-0.447	-1.46	0.319	0.0801	-0.0663	-0.227	-0.836 (inactive)	-0.393	-1.4	0.784 (inactive)
O=C1C2C=CC(C(O)c3ccccn3)N(Nc3ccccc3)C2C(=O)N1c1ccccc1 (stereo not given)	0.312	-1.46	0.593	0.111	-0.0462	-0.568	-0.467 (inactive)	-0.234	-1.11	-0.752 (inactive)
COCCOC(=O)N1C(=O)[C@@]2(c3cc(C#CCNC(N)=O)ccc31)[C@H](c1ccc(OCCO)cc1)N1[C@H](c3ccccc3)[C@H](c3ccccc3)OC(=O)[C@H]1[C@@H]2C(=O)N1CCN(c2ncccn2)CC1	-0.142	0.169	-0.123	-0.216	0.191	-1.76	1 (inactive)	0.118	-0.572	1.28 (inactive)
COc1ccc([Si](C)(C)[C@@H]2[C@@H](CC(=O)N(CCO)Cc3ccccc3)O[C@]3(C(=O)N(C)c4c(Br)cc(C)cc43)[C@H]2C)cc1	-2.07	-0.0228	-2.44	-2.75	-4.38	-2.82	-0.68 (inactive)	-1.17	-2.11	-0.99 (inactive)
CC(=O)NCCCC[C@@H]1NC(=O)[C@H]2C[C@@H](C(=O)NCCCCCN)[C@@H](c3cccc(OCCO)c3)N2C1=O	-0.0064	0.352	0.491	0.701	0.948	0.0469	0.408 (inactive)	-0.38	0.155	1.1 (inactive)
O=C1C[C@@](C(=O)O)(c2ccc([N+](=O)[O-])cc2)[C@@H](c2ccc(CO)cc2)N1CC12CC3CC(CC(C3)C1)C2	0.0051	0.0068	0.313	-1.49	-2.4	0.609	0.473 (inactive)	-0.15	-0.811	0.689 (inactive)
C[N+](C)(C)CCCC[C@@H]1NC(=O)[C@H]2C[C@@H](C(=O)NCCCCCCN)[C@@H](c3cccc(OCCO)c3)N2C1=O	-0.535	0.875	-0.997	0.179	1.07	-1.01	-0.547 (inactive)	-0.0252	-0.154	-0.871 (inactive)
